The source of these data is ChEMBL document CHEMBL1961873, “Compounds: GSK PKIS; Assays: Nanosyn kinase panel” (2012).

Assay [1] has as its target Protein kinase C gamma type (Homo sapiens) (UniProt P05129). Conditions: at 1 µM.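 Also: each value is an averaged percent inhibition of the enzyme.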
Assay [2] deals with T1, Protein kinase C iota type (Homo sapiens) (UniProt P41743).
T1 sequence (whole entry): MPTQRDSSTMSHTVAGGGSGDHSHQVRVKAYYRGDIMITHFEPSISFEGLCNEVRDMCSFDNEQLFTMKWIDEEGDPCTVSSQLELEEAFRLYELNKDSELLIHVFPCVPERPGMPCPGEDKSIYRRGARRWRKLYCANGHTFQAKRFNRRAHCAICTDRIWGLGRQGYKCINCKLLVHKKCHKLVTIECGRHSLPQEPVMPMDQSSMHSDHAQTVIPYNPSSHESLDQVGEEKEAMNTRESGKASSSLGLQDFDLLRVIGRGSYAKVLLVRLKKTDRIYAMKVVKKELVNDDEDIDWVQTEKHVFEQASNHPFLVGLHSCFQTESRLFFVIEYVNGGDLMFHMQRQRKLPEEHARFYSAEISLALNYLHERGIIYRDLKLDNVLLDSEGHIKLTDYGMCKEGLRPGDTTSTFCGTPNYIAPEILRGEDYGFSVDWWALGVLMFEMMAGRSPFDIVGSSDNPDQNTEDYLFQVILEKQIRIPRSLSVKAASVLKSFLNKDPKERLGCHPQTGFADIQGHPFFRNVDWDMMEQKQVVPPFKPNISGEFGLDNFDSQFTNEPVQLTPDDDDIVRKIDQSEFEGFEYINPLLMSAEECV
Conditions: at 0.1 µM.

For assay [3], the target named is T1, Protein kinase C iota type (Homo sapiens). The conditions noted are these: at 1 µM.
The target of assay [4] is Protein kinase C theta type (Homo sapiens) (UniProt Q04759). Conditions: at 0.1 µM.
Protein kinase C theta type (Homo sapiens), sequence (Q04759 whole entry, looked up): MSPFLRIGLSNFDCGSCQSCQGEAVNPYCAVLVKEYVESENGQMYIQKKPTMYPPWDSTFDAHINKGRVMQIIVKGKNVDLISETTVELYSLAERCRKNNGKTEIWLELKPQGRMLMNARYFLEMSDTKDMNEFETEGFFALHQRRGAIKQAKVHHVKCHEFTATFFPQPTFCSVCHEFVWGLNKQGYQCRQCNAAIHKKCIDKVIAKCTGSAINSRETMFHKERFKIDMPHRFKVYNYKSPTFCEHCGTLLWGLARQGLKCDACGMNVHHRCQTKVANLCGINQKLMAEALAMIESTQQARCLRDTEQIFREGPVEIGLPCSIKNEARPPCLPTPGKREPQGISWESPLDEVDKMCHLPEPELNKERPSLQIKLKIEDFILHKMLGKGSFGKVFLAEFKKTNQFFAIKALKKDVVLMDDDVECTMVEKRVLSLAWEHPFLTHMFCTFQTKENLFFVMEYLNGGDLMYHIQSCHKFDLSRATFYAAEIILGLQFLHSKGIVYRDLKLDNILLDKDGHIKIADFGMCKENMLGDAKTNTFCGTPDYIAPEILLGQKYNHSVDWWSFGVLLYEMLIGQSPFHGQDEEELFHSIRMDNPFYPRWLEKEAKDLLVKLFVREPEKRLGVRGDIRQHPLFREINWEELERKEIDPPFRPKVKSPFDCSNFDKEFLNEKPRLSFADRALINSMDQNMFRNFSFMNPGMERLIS
The target is the same in assay [5]. Conditions: at 1 µM.
In assay [6] the target is Protein kinase C beta type (Homo sapiens) (UniProt P05771). The conditions noted are these: at 0.1 µM.
Protein kinase C beta type (Homo sapiens), sequence (P05771 2-671 limits assumed): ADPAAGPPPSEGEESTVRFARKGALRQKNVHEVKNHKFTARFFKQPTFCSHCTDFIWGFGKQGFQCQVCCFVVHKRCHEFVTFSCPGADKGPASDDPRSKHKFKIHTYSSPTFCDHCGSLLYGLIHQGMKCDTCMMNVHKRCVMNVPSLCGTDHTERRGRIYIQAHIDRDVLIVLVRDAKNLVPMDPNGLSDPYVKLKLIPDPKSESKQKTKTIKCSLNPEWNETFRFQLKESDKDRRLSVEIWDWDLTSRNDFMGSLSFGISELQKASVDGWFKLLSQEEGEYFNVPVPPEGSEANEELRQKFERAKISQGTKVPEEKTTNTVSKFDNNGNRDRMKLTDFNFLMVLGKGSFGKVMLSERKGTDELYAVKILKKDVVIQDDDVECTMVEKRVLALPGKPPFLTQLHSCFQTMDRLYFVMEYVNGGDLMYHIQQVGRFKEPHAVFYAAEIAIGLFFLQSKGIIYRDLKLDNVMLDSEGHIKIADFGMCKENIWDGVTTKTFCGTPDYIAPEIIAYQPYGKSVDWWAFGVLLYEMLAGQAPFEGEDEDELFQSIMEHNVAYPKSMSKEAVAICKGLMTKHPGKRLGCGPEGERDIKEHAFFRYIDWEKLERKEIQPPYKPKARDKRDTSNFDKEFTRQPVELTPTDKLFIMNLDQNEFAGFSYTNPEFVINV
Assay [7] has the same target. The conditions noted are these: at 1 µM.
For assay [8], the target named is T2, Serine/threonine-protein kinase D1 (Homo sapiens) (UniProt Q15139).
T2 sequence (whole entry): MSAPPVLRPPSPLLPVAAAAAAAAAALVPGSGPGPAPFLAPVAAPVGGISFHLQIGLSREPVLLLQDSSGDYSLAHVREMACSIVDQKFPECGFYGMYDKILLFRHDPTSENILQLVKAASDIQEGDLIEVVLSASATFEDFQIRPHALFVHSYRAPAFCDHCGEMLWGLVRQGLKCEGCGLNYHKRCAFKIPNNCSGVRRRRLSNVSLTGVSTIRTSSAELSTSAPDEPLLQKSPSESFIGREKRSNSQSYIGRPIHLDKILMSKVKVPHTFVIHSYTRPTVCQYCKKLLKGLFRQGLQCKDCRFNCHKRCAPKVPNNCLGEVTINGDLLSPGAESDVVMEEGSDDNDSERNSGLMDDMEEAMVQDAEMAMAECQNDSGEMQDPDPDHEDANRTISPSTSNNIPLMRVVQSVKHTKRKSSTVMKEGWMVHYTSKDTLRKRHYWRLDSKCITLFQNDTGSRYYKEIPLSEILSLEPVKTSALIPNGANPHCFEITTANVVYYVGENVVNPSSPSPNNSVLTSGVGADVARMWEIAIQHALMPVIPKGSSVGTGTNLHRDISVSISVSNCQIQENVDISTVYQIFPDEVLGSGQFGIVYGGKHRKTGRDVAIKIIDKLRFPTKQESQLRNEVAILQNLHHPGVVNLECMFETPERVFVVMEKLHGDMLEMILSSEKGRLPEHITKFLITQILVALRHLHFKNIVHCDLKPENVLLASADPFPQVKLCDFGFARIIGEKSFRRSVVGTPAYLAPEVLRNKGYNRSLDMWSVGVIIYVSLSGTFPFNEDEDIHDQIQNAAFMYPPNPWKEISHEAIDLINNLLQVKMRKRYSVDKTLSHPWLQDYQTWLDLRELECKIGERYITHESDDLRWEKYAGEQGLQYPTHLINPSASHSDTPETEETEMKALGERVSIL
The conditions noted are these: at 0.1 µM.

For assay [9], the target named is T2, Serine/threonine-protein kinase D1 (Homo sapiens). The conditions noted are these: at 1 µM.
The target of assay [10] is T3, Serine/threonine-protein kinase D2 (Homo sapiens) (UniProt Q9BZL6).
T3 sequence (whole entry): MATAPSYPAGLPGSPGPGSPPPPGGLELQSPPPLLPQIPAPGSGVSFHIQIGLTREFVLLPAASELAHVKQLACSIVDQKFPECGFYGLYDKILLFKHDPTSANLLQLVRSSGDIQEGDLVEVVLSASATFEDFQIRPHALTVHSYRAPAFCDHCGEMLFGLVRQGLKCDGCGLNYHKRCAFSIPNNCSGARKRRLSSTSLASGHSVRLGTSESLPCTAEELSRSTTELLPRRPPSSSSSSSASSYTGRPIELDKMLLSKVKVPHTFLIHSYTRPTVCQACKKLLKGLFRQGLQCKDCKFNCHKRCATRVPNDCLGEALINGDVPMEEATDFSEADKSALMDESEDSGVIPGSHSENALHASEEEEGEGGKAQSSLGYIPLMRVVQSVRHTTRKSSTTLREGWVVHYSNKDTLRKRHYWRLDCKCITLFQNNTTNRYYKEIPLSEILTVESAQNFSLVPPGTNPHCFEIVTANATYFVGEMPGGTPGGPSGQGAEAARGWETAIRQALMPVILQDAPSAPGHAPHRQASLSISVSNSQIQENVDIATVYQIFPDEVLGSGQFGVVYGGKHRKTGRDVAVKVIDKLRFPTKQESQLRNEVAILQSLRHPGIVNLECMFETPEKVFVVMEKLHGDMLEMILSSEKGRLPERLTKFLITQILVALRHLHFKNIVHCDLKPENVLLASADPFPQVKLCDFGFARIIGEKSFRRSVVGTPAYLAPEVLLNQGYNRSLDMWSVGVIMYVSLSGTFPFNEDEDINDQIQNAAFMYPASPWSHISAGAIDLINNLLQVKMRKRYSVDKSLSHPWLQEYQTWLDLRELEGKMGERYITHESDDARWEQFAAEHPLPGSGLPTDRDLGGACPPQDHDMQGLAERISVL
Conditions: at 0.1 µM.

Assay [11] deals with T3, Serine/threonine-protein kinase D2 (Homo sapiens). The conditions noted are these: at 1 µM.
For assay [12], the target named is T4, Serine/threonine-protein kinase D3 (Homo sapiens) (UniProt O94806).
T4 sequence (whole entry): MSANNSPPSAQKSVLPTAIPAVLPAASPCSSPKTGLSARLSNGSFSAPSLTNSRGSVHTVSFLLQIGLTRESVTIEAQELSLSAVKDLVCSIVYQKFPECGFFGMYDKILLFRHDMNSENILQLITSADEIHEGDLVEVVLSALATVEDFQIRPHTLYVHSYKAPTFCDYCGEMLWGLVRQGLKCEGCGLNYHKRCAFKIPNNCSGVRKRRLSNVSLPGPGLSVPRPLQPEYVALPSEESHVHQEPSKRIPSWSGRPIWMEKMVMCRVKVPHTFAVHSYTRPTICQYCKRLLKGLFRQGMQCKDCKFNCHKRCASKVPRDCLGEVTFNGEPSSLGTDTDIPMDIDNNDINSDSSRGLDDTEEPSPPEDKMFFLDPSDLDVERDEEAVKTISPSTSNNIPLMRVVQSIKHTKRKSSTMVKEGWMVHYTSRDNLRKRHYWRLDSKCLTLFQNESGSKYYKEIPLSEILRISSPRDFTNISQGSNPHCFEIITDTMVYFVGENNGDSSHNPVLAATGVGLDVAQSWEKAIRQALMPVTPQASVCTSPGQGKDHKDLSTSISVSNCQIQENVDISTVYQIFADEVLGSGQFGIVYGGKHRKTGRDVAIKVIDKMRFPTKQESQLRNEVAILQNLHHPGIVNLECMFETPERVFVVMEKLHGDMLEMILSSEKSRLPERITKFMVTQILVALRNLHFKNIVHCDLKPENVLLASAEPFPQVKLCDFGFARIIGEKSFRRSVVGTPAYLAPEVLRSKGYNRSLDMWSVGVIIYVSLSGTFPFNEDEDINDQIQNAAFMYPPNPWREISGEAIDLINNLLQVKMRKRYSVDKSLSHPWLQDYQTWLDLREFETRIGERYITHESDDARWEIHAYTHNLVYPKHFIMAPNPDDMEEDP
The conditions noted are these: at 0.1 µM.

The target of assay [13] is T4, Serine/threonine-protein kinase D3 (Homo sapiens). The conditions noted are these: at 1 µM.
Assay [14] deals with T5, cGMP-dependent protein kinase 1 (Homo sapiens) (UniProt Q13976).
T5 sequence (whole entry): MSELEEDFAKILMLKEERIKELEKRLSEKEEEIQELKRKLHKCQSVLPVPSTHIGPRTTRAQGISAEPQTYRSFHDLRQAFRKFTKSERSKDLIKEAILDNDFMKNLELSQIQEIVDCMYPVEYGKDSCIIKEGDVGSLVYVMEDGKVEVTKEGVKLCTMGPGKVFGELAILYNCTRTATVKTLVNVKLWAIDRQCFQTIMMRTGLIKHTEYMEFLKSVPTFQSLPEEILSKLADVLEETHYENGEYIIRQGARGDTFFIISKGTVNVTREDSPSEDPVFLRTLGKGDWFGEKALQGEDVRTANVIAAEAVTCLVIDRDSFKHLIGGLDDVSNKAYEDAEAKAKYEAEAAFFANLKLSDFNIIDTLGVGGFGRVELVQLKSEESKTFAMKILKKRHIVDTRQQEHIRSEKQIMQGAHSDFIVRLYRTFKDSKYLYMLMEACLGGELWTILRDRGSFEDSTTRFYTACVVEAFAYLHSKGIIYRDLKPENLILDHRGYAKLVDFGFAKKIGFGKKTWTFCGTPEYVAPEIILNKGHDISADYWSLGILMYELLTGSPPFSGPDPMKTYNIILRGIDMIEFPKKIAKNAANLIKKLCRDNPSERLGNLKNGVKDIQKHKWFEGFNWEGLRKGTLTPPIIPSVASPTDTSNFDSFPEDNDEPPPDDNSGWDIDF
Conditions: at 0.1 µM.

The target of assay [15] is T5, cGMP-dependent protein kinase 1 (Homo sapiens). The conditions noted are these: at 1 µM.
Assay [16] deals with T6, cGMP-dependent protein kinase 2 (Homo sapiens) (UniProt Q13237).
T6 sequence (whole entry): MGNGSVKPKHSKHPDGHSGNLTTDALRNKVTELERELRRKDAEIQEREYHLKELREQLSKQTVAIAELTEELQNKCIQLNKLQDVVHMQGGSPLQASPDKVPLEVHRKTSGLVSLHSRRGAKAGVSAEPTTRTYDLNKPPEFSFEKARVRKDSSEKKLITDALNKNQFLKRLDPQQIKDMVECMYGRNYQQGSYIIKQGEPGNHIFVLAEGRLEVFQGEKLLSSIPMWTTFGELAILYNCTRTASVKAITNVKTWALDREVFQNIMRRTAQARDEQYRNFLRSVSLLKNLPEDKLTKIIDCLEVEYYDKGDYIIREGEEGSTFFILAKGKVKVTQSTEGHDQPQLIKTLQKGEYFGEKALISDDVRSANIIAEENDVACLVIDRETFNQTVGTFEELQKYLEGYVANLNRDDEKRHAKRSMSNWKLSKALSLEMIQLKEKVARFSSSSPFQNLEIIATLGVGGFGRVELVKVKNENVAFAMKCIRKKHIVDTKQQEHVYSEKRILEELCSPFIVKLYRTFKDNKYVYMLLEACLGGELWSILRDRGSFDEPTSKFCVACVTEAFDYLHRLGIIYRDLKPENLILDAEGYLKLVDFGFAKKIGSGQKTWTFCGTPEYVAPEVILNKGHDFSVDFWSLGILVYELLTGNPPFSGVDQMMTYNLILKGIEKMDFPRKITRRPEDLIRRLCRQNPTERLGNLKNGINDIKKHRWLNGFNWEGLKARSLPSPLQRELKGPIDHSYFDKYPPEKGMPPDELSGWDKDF
Conditions: at 0.1 µM.

Assay [17] has as its target T6, cGMP-dependent protein kinase 2 (Homo sapiens). The conditions noted are these: at 1 µM.
Assay [18] has as its target T7, cAMP-dependent protein kinase catalytic subunit PRKX (Homo sapiens) (UniProt P51817).
T7 sequence (whole entry): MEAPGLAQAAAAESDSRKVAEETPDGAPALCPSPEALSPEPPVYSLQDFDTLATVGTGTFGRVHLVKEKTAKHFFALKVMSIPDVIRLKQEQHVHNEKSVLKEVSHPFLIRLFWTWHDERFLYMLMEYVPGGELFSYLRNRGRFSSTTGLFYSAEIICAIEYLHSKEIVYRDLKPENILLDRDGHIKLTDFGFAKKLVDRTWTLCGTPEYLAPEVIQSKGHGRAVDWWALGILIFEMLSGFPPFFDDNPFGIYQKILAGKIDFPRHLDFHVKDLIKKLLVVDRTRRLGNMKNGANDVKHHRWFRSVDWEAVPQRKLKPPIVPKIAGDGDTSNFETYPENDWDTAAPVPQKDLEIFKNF
The conditions noted are these: at 0.1 µM.

Assay [19] concerns the target T7, cAMP-dependent protein kinase catalytic subunit PRKX (Homo sapiens). Conditions: at 1 µM.
Assay [20] concerns the target Rho-associated protein kinase 1 (Homo sapiens) (UniProt Q13464). The conditions noted are these: at 0.1 µM.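 Also: values are mean percent inhibition of ROCK1.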

Rho-associated protein kinase 1 (Homo sapiens), sequence (Q13464 2-1354 limits assumed): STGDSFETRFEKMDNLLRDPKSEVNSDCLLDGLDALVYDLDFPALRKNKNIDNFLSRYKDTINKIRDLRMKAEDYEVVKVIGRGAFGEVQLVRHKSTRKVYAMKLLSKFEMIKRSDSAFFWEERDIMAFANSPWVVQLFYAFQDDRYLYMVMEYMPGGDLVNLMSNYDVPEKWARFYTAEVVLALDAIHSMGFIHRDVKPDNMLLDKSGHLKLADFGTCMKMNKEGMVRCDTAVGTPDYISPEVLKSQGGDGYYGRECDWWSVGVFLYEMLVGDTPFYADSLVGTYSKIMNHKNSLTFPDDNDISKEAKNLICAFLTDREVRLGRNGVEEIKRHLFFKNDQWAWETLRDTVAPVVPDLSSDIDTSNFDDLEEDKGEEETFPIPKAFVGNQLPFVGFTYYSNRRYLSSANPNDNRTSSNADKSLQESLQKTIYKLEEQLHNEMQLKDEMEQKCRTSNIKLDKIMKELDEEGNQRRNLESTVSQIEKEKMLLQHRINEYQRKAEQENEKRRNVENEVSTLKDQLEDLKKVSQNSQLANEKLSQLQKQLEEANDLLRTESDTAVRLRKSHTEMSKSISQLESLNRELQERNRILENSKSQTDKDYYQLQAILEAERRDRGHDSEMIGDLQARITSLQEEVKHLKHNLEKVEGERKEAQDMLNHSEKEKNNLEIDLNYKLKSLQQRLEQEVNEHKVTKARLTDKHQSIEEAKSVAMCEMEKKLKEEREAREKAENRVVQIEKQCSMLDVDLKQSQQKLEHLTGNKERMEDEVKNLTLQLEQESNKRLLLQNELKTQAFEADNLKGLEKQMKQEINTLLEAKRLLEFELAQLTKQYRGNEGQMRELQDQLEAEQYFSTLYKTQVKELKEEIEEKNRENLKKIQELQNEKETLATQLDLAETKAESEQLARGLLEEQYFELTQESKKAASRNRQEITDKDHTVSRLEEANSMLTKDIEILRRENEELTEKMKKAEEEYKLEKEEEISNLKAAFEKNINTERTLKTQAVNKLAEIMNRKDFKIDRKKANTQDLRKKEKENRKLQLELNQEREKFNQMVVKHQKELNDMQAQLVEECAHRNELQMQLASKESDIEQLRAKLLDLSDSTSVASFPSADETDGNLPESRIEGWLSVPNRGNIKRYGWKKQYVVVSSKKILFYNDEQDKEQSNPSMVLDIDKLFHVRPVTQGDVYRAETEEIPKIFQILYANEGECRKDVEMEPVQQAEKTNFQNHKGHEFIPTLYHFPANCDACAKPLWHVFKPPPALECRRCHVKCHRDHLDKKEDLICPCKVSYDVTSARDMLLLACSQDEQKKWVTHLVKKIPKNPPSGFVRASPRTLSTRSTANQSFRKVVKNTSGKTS

For the compound `COc1cc2ncn(-c3cc(OCc4cccs4)c(C(N)=O)s3)c2cc1OC`, the inhibition (as a rule, the drop in the measured response relative to a control, in per cent) in assay [1] was found to be 6.19%; in assay [2], 2.66%; in [3], 0.01%; in assay [4] it was 1.98%; in assay [5] it was 6.01%; in assay [6], 2.61%. Moreover, the inhibition was 4.99% in [7]; -0.16% in [8]; -1.53% in [9]; -1.61% in [10]; -0.96% in assay [11]; -1.14% in assay [12]. Besides, the inhibition in [13] is -2.04%; in assay [14] it was 3.61%; in assay [15], 7.44%; in [16], 3.73%; in assay [17] it was 6.83%; in assay [18], 3.18%. Moreover, the inhibition in assay [19] is -3.65%; in assay [20] it was 2.39%.
Regarding `Fc1ccc(-c2ncn(C3CCNCC3)c2-c2ccnc(Oc3ccc(F)c(F)c3)n2)cc1`, the inhibition in assay [1] was 4.25%; in assay [2], 1.82%; in assay [3], 1.79%; in assay [4], 2.61%; in [5], 2.43%; in [6] it was 0.97%. The inhibition in [7] is 3.85%; in [8], 2%; in assay [9] it was 7.05%; in [10] it was 1.25%; in assay [11] it was 3.98%; in [12], 1.09%. The inhibition in assay [13] was determined as 5.58%; in [14], 2.42%; in assay [15] it was 0.89%; in assay [16], 0.9%; in assay [17] it was 4.44%; in [18] it was 1.98%. The inhibition was found to be 2.55% in assay [19] and 1.38% in assay [20].
